Values joined by “and” are separate entries in the source; they are usually repeats but may differ in a detail not shown here. Equal entries are not always repeated. About 83,000 compounds went through this panel and 20% of them were active in at least one assay; those are over-represented in the sample as a whole.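 How to read the values: 0–100, growth inhibition (40 = 60% inhibited); 0, no net growth; -100 to 0, cell death (-40 = 40% of starting cells died; -100 = all dead).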 Active and inactive are the calls of the source. Rule for the calls: active = growth percent below 10; inactive = the rest.

The assay has as its system UACC-62 melanoma. The assay is described as follows: NCI-60 one-dose screen, 48 h (100 = growth as untreated, 0 = no growth, -100 = all killed). The conditions noted are these: 10 µM unless noted.
For `Cn1c2c(c3ccccc3c1=O)C(=O)c1ccccc1-2`, the growth is 27.3% [100 µM] (inactive) and -100% [100 µM] (active).
In the case of `C=CC1=C(C)C2=NC1=CC1=NC(=C(CC)/C1=C\O)C=C1N=C3C(=C1C)C(=O)[C@H](C(=O)OC)C3=C1NC(=C2)[C@@H](C)[C@@H]1CCC(=O)O` it was -28.7% [100 µM] (active) and 0.467% [100 µM] (active); in that of `CCCCCCCCCC(O)CC(=O)c1c(O)cccc1O` (centres undefined), -96.8% [100 µM] (active) and -100% [100 µM] (active).
For `COc1cc(-c2nc(SC)nc3c2CCc2ccccc2-3)cc(OC)c1OC`, the growth was 42.6% [100 µM] (inactive) and 23.7% [100 µM] (inactive).
For `COC(=O)C(=O)C(C(=O)C(=O)Nc1ccccc1OC)c1nc2ccc([N+](=O)[O-])cc2[nH]c1=O` (centres undefined), the growth is 41.9% [100 µM] (inactive) and 22.7% [100 µM] (inactive).
Turning to `COC(=O)c1cnn2c1n[n+]([O-])c1ccccc12`, the growth is 72.4% [100 µM] (inactive) and -65.7% [100 µM] (active).
For `O=C(NC1=NC2C=CC([N+](=O)[O-])=CC2S1)C(=O)Nn1c(=S)[nH]c2ccccc2c1=O` (centres undefined), the growth was -8.33% [100 µM] (active) and 16.8% [100 µM] (inactive).
As for `CC1C2(C)OC(=N)C(C#N)(C(c3cccc([N+](=O)[O-])c3)O2)C1(C#N)C#N` (centres undefined), the growth was 100% [100 µM] (inactive).
`Cc1ccc(OCC2OC(n3cnc4nc(Cl)nc(Cl)c43)CC2Oc2ccc(C)cc2)cc1` (centres undefined): the growth was -72.2% [100 µM] (active) and -100% [100 µM] (active).
Consider `C/C=C1\NC(=O)[C@H]2CSSCCC=C[C@H](CC(=O)N[C@H](C(C)C)C(=O)N2)OC(=O)[C@H](C(C)C)NC1=O`, for which the growth is -83.2% [0.1 µM] (active) and -98.1% [0.1 µM] (active).
As to `COc1c(OC)c(OC)c2c(c1OC)c(=O)c1ccccc1n2C`, the growth was 38.1% [100 µM] (inactive) and -44.4% [100 µM] (active).
For `COc1ccc2c(=O)c(-c3cc4c(cc3OC)OCO4)coc2c1`, the growth is 30.1% [100 µM] (inactive) and 25.3% [100 µM] (inactive).
As for `CC1OC(Oc2c(-c3cc(O)c(O)c(O)c3)oc3cc(O)cc(O)c3c2=O)C(O)C(O)C1O` (centres undefined), the growth was 59.6% [100 µM] (inactive) and -60.3% [100 µM] (active).
As to `COc1ccc(-c2coc3c4c(ccc3c2=O)OCO4)cc1OC`, the growth is 43.3% [100 µM] (inactive) and 6.94% [100 µM] (active).
In the case of `CC(=O)C1=C(C)N2C(=NC3=C(CCc4ccccc43)C2c2ccc(Cl)cc2)S1` (centres undefined) it was 48.8% [100 µM] (inactive) and 14.3% [100 µM] (inactive).
Consider `O[C@H]1[C@H](O)[C@@H](Cn2nnc(-c3ccccc3)c2-c2ccccc2)OCO[C@@H]1Cn1nnc(-c2ccccc2)c1-c1ccccc1`, for which the growth is -77.8% [100 µM] (active).
Consider `O=C(O)c1n[nH]nc1Cl`, for which the growth is 43.6% [100 µM] (inactive) and 103% [100 µM] (inactive).
Turning to `Cc1ccc2c(/C=C/c3ccc(N(C)C)cc3)ccc(C(C)C)cc1-2`, the growth was 68.4% [100 µM] (inactive) and 58.1% [100 µM] (inactive).
In the case of `Cc1cc(N(CCC#N)CCC#N)ccc1/C=N/NC(=O)c1cc(Cl)ccc1O`, the growth was 46.2% [100 µM] (inactive) and 8.92% [100 µM] (active).
Take `Cc1ccc(/C=N/Nc2nc3ccccc3s2)s1`: the growth is 45% [100 µM] (inactive) and 40.5% [100 µM] (inactive).
Under `C=C1C(=O)O[C@@H]2C[C@@]3(C)CC(=O)C=C(C)[C@@H]3C[C@H]12` stands -95.6% [100 µM] (active) and -86.6% [100 µM] (active).
For the molecule `N#CC1(C#N)N[C@@H](c2ccsc2)[C@H]2C(=O)N(c3ccccc3)C(=O)[C@H]21`, the growth was 23.2% [100 µM] (inactive) and 0.172% [100 µM] (active).
Turning to `COc1ccc2nc(NC(=O)/C(C#N)=C/c3ccccc3)sc2c1`, the growth is 36.9% [100 µM] (inactive) and 15.8% [100 µM] (inactive).
In the case of `CC/C(Cl)=N\OC(=O)Nc1ccc(OC)cc1` it was -92.2% [100 µM] (active) and -94.2% [100 µM] (active).
`COc1ccc2c(C)cc(N/N=C/c3ccc(C)s3)nc2c1`: the growth is -86.5% [100 µM] (active) and -100% [100 µM] (active).
As for `Cc1ccc(/C=C2/N=C(N/N=C\c3ccccc3)NC2=O)cc1`, the growth is 28.2% [100 µM] (inactive) and 56.4% [100 µM] (inactive).
In the case of `C=C(CCC(C(=O)O)C1CCC2(C)C3=C(CCC12C)C1(C)CCC(O)C(C)(C)C1CC3)C(C)C` (centres undefined) it was -50.9% [100 µM] (active) and -100% [100 µM] (active); in that of `COc1ccc2cc(CN3CCC(C4CCNCC4)CC3)ccc2c1`, -93.1% [100 µM] (active) and -100% [100 µM] (active); in that of `Cc1ccc(OC2CC(n3cnc4ncnc(Cl)c43)OC2Oc2ccc(C)cc2)cc1` (centres undefined), 11.7% [100 µM] (inactive) and -100% [100 µM] (active).
Consider `Clc1c(Cl)c(Cl)c2nn(C3CCCO3)nc2c1Cl` (centres undefined), for which the growth was -16.1% [100 µM] (active) and -100% [100 µM] (active).
Consider `COC(=O)/C(=N\NC(=S)NN)C(C(=O)OC)C(=O)C(=O)Nc1cccc(C(F)(F)F)c1` (centres undefined), for which the growth is 98.2% [100 µM] (inactive) and 59.6% [100 µM] (inactive).
Consider `CC(C)C1OC(N)=C(C#N)C1(C#N)C#N` (centres undefined), for which the growth is 55.5% [100 µM] (inactive) and 25.9% [100 µM] (inactive).
In the case of `C=C1C(=O)OC2/C=C(\CO)CC/C=C(\CO)CC(OC(=O)C(C)C)C12` (centres undefined) it was -89.5% [100 µM] (active) and -98.8% [100 µM] (active).
In the case of `NC(=S)Nc1[nH]c(=S)nc2c1SC1=N/C(=C\c3ccco3)C(=O)N12` it was 25.1% [100 µM] (inactive) and 18.6% [100 µM] (inactive).
Regarding `CCC/C(Cl)=N/OC(=O)Nc1cccc(F)c1`, the growth was -86.8% [100 µM] (active) and -100% [100 µM] (active).
As for `Cc1cc(S(=O)(=O)O)c(NC(=O)c2oc3cc(O)ccc3c(=O)c2C)cc1Cl`, the growth was 85.1% [100 µM] (inactive) and 89.4% [100 µM] (inactive).
Under `COC(=O)C1=CO[C@@H](OC2OC(CO)C(O)C(O)C2O)[C@H]2[C@@H](C)[C@@H](O)[C@@H](O)[C@@H]12` (some centres undefined) stands 89.9% [100 µM] (inactive) and 99.1% [100 µM] (inactive); under `Cc1ccc(/C=N/Nc2cnccn2)s1`, 58.8% [100 µM] (inactive) and 98.5% [100 µM] (inactive); under `CCCCCCCCCC(=O)CC(=O)c1c(O)cc(O)cc1O`, -97.6% [75 µM] (active) and -88.4% [75 µM] (active).

The values are drawn from PubChem BioAssay (NCI).
